Screens as filed in PubChem.
Pf growth 96h = P. falciparum growth inhibition at 96 hours; P. falciparum luciferase reporter growth, 96 h; Potency, µM (highest dose often 28.7 µM), usual class: inhibitors; 320,000 compounds, 6.9% hits; AID 504834
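Readout is luminescence from an integrated firefly luciferase in P. falciparum. Red cells, 2% hematocrit and 0.05% parasitemia final, were cultured with compound through two parasite generations (96 hours) at 37 C, 5% CO2.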
HCMV antiviral = inhibitors of human cytomegalovirus; HFF cells, HCMV-luciferase reporter, 72 h; stronger effect = lower value; 410,000 compounds, 4.5% hits; AID 1259415; activity change, negative = inhibition, % at 57.5 µM; in the data active = activity change below about -60%; inconclusive = no clear call, values can overlap the other calls; inactive = above about -39%
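Screen run at 2 compound doses on HFFs infected with reporter HCMV, MOI 1 PFU/cell. Luciferase activity from cell lysates at 72 h post infection gave inhibition relative to buffer-only and Salinomycin wells.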
Cycloheximide cs = counter-screen hit for Shiga toxin inhibitors, cycloheximide | cell reporter, cycloheximide protein synthesis inhibition counterscreen | AID 2314 | max response, % | 300,000 compounds, 12% hits; in the data active = max response mostly above about 13%, no sharp cut-off; inactive = mostly below about 14%; also: read at 38.3 µM for the half of the compounds with a filed dose
Shiga toxin inh = blocks Shiga toxin action in Vero cells. 290,000 compounds, 9.2% hits. inhibition, % at 38.7 µM. Vero cells, Shiga toxin protein synthesis inhibition reporter; in the data active = inhibition mostly above about 28%, no sharp cut-off; inactive = mostly below about 43%
Pf growth 48h = inhibits P. falciparum growth in the first generation, 48 h. P. falciparum luciferase growth in erythrocytes, 48 h. 310,000 compounds, 5.9% hits. Potency, µM (titrated, usually from 28.7 µM), actives largely listed as inhibitors. AID 504832
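In quantitative HTS format, infected erythrocytes bearing luciferase-reporter parasites were treated for a single generation at 37 C. Luminescence after adding detection reagent served as the growth measure.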
HCV inhibitor = HCV inhibition; Huh7.5.1 HCVcc-Cre infection, luciferase reporter, 44 h; Potency, µM (top dose mostly 41.8 µM), hits mostly inhibitors; 340,000 compounds, 3.4% hits; AID 651820
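Seed cells (1,000/well) for 4 h; treat with compound and infect with HCVcc-Cre, moi about 0.5. Incubate 44 h, then detect luciferase activity.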
Large screens that a line does not name were inactive. The list is not random: actives were taken first. Their share in the collection is about 21%. Unless noted, calls follow the shape of the dose curve; as a rule, active = well fitted inhibition curve with a large enough effect; inconclusive = small, poorly fitted or top-dose-only effect, or another doubt; inactive = no such curve, though single readings can be large or run the other way.

CCSc1ncc(Cl)c(C(=O)Nc2ccc(S(=O)(=O)Nc3nccc(C)n3)cc2)n1	none (no result: Pf growth 96h, Cycloheximide cs, Shiga toxin inh, Pf growth 48h, HCV inhibitor)
CN(C)S(=O)(=O)c1cc(NC(=O)c2cc(=O)c3ccccc3o2)ccc1Cl	Pf growth 96h inconclusive, Cycloheximide cs 30.9, Shiga toxin inh 34.5, Pf growth 48h 10.4µM, HCV inhibitor inconclusive
CC(=O)Nc1ccc(C2=CC(=O)CC(C)(C)C2)cc1	none (no result: Cycloheximide cs, Shiga toxin inh)
O=C(Cc1ccccc1)NC(=S)Nc1ccc(OC(F)F)cc1	Pf growth 96h inconclusive, Cycloheximide cs 18, Shiga toxin inh 39
O=C(Nc1ccc2c(c1)OCCO2)c1ccc(Cl)c(Cl)c1	Pf growth 96h inconclusive, Cycloheximide cs 45, Shiga toxin inh 84
N#C/C(=C\C=C\c1ccccc1)C(=O)Nc1ccccc1	HCMV antiviral inconclusive, Cycloheximide cs 15
Cc1cc(C)n(C(=O)c2ccc(Cl)c(F)c2F)n1	Pf growth 96h 9.3µM
Cn1cnnc1SCc1ccc(C(=O)N=Nc2c(O)n(C)c3ccccc23)cc1	Pf growth 96h 10.4µM, Pf growth 48h inconclusive
CCn1cc([N+](=O)[O-])c(C(=O)NCc2ccc3c(c2)OCO3)n1	Pf growth 96h inconclusive
CCCN1C(=O)C(=O)c2cc(Cl)ccc21	HCMV antiviral -86, HCV inhibitor inconclusive (no result: Pf growth 96h, Cycloheximide cs, Shiga toxin inh, Pf growth 48h)
O=C(OCc1ccc(Br)cc1)c1cnc(Cl)c(Cl)c1	HCMV antiviral -60.3, Pf growth 48h inconclusive
Oc1cccc(/C=N/NC(=S)Nc2cccnc2)c1O	Pf growth 96h inconclusive, Cycloheximide cs 29.8, Shiga toxin inh 45.3, Pf growth 48h 0.0828µM, HCV inhibitor inconclusive
CCc1noc(N)c1C(=O)Nc1ccc(F)c(Cl)c1	none
NNC(=S)NCCc1ccccc1	Pf growth 96h inconclusive
CSc1nc2ccc(S(=O)(=O)N3CCCC3)cc2s1	none (no result: Pf growth 96h)
CCn1cc([N+](=O)[O-])c(C(=O)Nc2ccc3c(c2)OCCO3)n1	Cycloheximide cs 38, Shiga toxin inh 47
O=C(Nc1ccc(N2CCN(C(=O)c3ccccc3F)CC2)cc1)c1cncc(Br)c1	Pf growth 96h inconclusive, HCMV antiviral -90, Pf growth 48h inconclusive, HCV inhibitor inconclusive
COc1ccc2c3c(cccc13)C(=O)CC2	HCMV antiviral -70.8
O=[N+]([O-])c1cc(C(F)(F)F)ccc1NCCCCNS(=O)(=O)c1ccc(Cl)cc1	HCMV antiviral -73, HCV inhibitor inconclusive
CC[C@H](C)[C@H]1O[C@]2(CC[C@@H]1C)C[C@@H]1C[C@@H](C/C=C(\C)[C@H](O[C@@H]3C[C@H](OC)[C@H](O[C@@H]4C[C@H](OC)[C@@H](O)[C@H](C)O4)[C@H](C)O3)[C@@H](C)/C=C/C=C3\CO[C@@H]4[C@H](O)C(C)=C[C@@H](C(=O)O1)[C@]34O)O2	Pf growth 96h 4.8µM, Pf growth 48h 1.2µM (no result: HCMV antiviral, Cycloheximide cs, Shiga toxin inh, HCV inhibitor)
Cc1ccccc1OCC(=O)Nc1c2c(nn1C(C)(C)C)CS(=O)(=O)C2	none
CCC(CC)NC(=O)c1cccc(Br)c1	none
COc1ccc(OCC(=O)Nc2c3c(nn2-c2ccc(OC)cc2)CS(=O)(=O)C3)cc1	none (no result: HCV inhibitor)
Cc1cc(C)n(-c2nc(NCCN(C)C)c3c4c(sc3n2)COC(C)(C)C4)n1	Pf growth 96h inconclusive, HCMV antiviral inconclusive, Pf growth 48h inconclusive, HCV inhibitor inconclusive
O=C(Nc1ccc(-c2csc(Nc3ccccc3)n2)cc1)c1ccccc1	Pf growth 96h inconclusive, HCMV antiviral -63.1, Pf growth 48h inconclusive, HCV inhibitor inconclusive
Cc1ccc(Cl)cc1-c1cc(C(=O)NCc2ccc(C(F)(F)F)cc2)[nH]n1	none (no result: Pf growth 96h, Cycloheximide cs, Shiga toxin inh, Pf growth 48h, HCV inhibitor)
CSc1nnc2c3c4c(sc3nc(-n3nc(C)cc3C)n12)COC(C)(C)C4	Pf growth 96h inconclusive, Pf growth 48h inconclusive
CCOc1ccccc1NC(=O)CN1Cc2ccccc2C1=O	none (no result: Pf growth 96h, Cycloheximide cs, Shiga toxin inh, Pf growth 48h, HCV inhibitor)
N#CCC(=O)Nc1sc2c(c1C(N)=O)CCCC2	HCMV antiviral -62
CC1(C)CC(=O)C2=C(C1)OC(N)=C(C#N)C2c1ccccc1OC(=O)N1CCOCC1 (configuration not stated)	Pf growth 96h 5.9µM
COC[C@@H]1CCCN1c1ccc2c(c1)O[C@H](COCc1ccccc1)CN([C@@H](C)c1ccccc1)S2(=O)=O	none (no result: Pf growth 96h, Cycloheximide cs, Shiga toxin inh, Pf growth 48h, HCV inhibitor)
O=C(Nc1ccc(C(O)(C(F)(F)F)C(F)(F)F)cc1)c1ccc(Cl)c([N+](=O)[O-])c1	Pf growth 96h 10µM, Pf growth 48h 12µM, HCV inhibitor inconclusive
CC(C)(C)OC(=O)NCCCC[C@H](NC(=O)c1nc[nH]c1C(=O)NC(c1ccccc1)c1ccccc1)C(=O)OC(C)(C)C	Pf growth 96h 2.08µM, HCMV antiviral inconclusive, Pf growth 48h 3.7µM
Cn1c(=O)c2c(SCC(=O)NC3CCCC3)nc(CC(C)(C)C)nc2n(C)c1=O	Pf growth 96h 13.1µM, HCMV antiviral inconclusive, Pf growth 48h inconclusive
COc1ccc(-c2nc(-c3ccccc3)c(-c3cc([N+](=O)[O-])ccc3C)[nH]2)cc1OC	HCMV antiviral -79.5, Pf growth 48h inconclusive, HCV inhibitor 15.8µM (no result: Pf growth 96h)
O=C(c1ccc(F)cc1F)C1CCN(c2ccc([N+](=O)[O-])cn2)CC1	HCMV antiviral -77.4, HCV inhibitor 4.47µM
O=C(CC(=O)NC1CCCCC1)N/N=C/c1ccccc1Cl	Pf growth 96h inconclusive, HCMV antiviral inconclusive
COc1cc(CN2CCCC(CO)(Cc3ccccc3)C2)ccc1O (configuration not stated)	Pf growth 96h 10µM (no result: Shiga toxin inh)
Cc1onc(-c2c(F)cccc2Cl)c1C(=O)NC(C)c1ccccc1 (configuration not stated)	HCMV antiviral inconclusive, Pf growth 48h inconclusive
COc1ccc(NC(=O)Cn2nnc(-c3ccccc3NC(=O)C3CC3)n2)cc1	HCV inhibitor inconclusive (no result: Pf growth 96h)
N#Cc1ccc(OCC(O)CN2CCN(c3ncc(C(F)(F)F)cc3Cl)CC2)cc1 (configuration not stated)	HCMV antiviral -71.9, Pf growth 48h inconclusive, HCV inhibitor inconclusive
O=[N+]([O-])c1cc(C(F)(F)F)ccc1Cl	HCMV antiviral -69, HCV inhibitor inconclusive (no result: Cycloheximide cs, Shiga toxin inh)
S=C(NCCc1ccccc1)NCc1cccc(Cl)c1	Pf growth 96h inconclusive, Shiga toxin inh 23 (no result: HCMV antiviral)
CCOC(=O)C1(C)CCN1C(=O)COc1ccc(C(C)(C)C)cc1 (configuration not stated)	none (no result: Pf growth 96h, Cycloheximide cs, Shiga toxin inh, Pf growth 48h, HCV inhibitor)
COc1ccccc1CNc1ccc(-c2nc(-c3cccc(C)c3)no2)cc1[N+](=O)[O-]	none (no result: Pf growth 96h, Cycloheximide cs, Shiga toxin inh, Pf growth 48h, HCV inhibitor)
Cc1c(C)c2c(OCC(=O)NCc3ccccn3)cc3c(c2oc1=O)CCC(C)(C)O3	Pf growth 96h inconclusive, Pf growth 48h inconclusive
CCOC(=O)CSc1nc2ccc(NC(=O)c3ccccc3)cc2s1	none (no result: Pf growth 96h, Cycloheximide cs, Shiga toxin inh, Pf growth 48h, HCV inhibitor)
Cc1ccccc1-c1nnc(SCCC(=O)N2CCOCC2)o1	Pf growth 96h inconclusive, HCMV antiviral inconclusive, Cycloheximide cs 23, Shiga toxin inh 70
CC1CN(C(=O)NCc2ccccc2)c2cc(Cl)ccc2O1 (configuration not stated)	Pf growth 96h 2.6µM
CCOC(=O)C1(CC2CCCCO2)CCN(Cc2ccc(OC)cc2F)CC1 (configuration not stated)	HCV inhibitor inconclusive
CCCCC(=O)Nc1cc2nn(-c3ccc(OCC)cc3)nc2cc1C	none (no result: Pf growth 96h, Cycloheximide cs, Shiga toxin inh, Pf growth 48h, HCV inhibitor)
COc1ccc2nc(N(CCN(C)C)C(=O)c3ccc4ccccc4c3)sc2c1	none
